From PubChem BioAssay AID488815 (Broad Institute, 2010)
Potency and affinity values are given separately. Inconclusive results are not listed. Activity calls are given as the source filed them. How the calls were made is not given here.

These molecules were tested against CAAX prenyl protease 1 (Saccharomyces cerevisiae (strain ATCC 204508 / S288c)) (UniProt P47154) (assay: Ste24 protease inhibitors, dose response, biochemical, S. cerevisiae, plate reader, cherry-pick (AID 488815)). Details: yeast Ste24 protease activity; series mostly up to 10 µM.
Chain of CAAX prenyl protease 1 (Saccharomyces cerevisiae (strain ATCC 204508 / S288c)) (P47154 whole entry, looked up): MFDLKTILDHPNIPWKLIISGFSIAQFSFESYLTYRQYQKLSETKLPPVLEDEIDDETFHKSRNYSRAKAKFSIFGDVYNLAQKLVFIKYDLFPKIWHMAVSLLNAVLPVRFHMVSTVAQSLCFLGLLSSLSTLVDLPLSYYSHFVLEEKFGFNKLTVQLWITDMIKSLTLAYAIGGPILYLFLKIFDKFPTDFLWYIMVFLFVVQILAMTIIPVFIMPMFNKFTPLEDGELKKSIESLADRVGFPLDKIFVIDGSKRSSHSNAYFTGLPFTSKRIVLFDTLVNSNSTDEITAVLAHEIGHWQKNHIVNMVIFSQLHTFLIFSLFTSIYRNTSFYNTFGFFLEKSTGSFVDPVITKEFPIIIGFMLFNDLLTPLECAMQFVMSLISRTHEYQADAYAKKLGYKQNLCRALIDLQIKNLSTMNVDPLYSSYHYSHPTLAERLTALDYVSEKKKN

outcome, inactive:
CN1C(=O)/C(=C/c2cccc(Cl)c2)Sc2ccc(C(=O)N3CCOCC3)cc21
C#CCNC(=O)C1=C[C@@H](C2CCCCC2)C[C@@H](OCc2ccc(CO)cc2)O1
COc1ccccc1-n1c(-c2ccccc2)c[nH]c1=S
O=C(COc1ccccc1)Nc1cccc(-c2nc3cc4ccccc4cc3[nH]2)c1
O=c1c(-c2ccccc2)c(O)c2ccccc2n1-c1ccccc1
CCCCOc1ccc(Cc2c(COCC)[nH]c(=S)[nH]c2=O)cc1
Cc1ccc(S(=O)(=O)Nc2ccccc2C(=O)NCC2CCCO2)cc1 (stereo not given)
Clc1ccc(CN2CCc3c([nH]c4ccccc34)C2)cc1Cl
O=C(Nc1cc(S(=O)(=O)N2CCOCC2)ccc1N1CCCC1)c1cnccn1
CC1CCc2c(sc(NC(=O)COC(=O)c3ccccc3NCc3ccco3)c2C#N)C1 (stereo not given)
Cc1cc(NC(=O)c2oc3ccccc3c2C)ccc1-n1cnnn1
O=C(CCNS(=O)(=O)c1ccc2[nH]c(=O)oc2c1)NCc1ccccc1
CCN(CC)CCN(C(=O)c1ccc2ccccc2c1)c1nc2ccc(F)cc2s1
Cc1cccc(NC(=O)c2cc(S(=O)(=O)N3CCCCC3)c[nH]2)c1C
CCCCNC(=S)N=Nc1c(O)n(Cc2ccccc2)c2ccccc12
O=C(COC(=O)c1ccccc1Cc1ccccc1)NC1CCS(=O)(=O)C1 (stereo not given)
O=C(Nc1ccc(N2CCOCC2)c(Cl)c1)c1cc2ccccc2o1
Cc1cc(C(=O)N[C@H](c2ccccc2)[C@@]2(C)C[C@@H]2[C@@H](C)C(=O)Nc2ccc3ccccc3c2)n(C)n1
Cc1nc(N2CCOCC2)c2c(C)c(C(=O)Nc3ccc(C(F)(F)F)cc3)sc2n1
CC(C)c1cccc(OCC(=O)Nc2ccc(S(=O)(=O)Nc3ccccn3)cc2)c1
CCC(COC)NC(=O)CCc1nnc(Cc2cccc(C(F)(F)F)c2)o1 (stereo not given)
CN(C(=O)c1ccc2c(c1)SC1=NS(=O)(=O)CCN12)C(c1ccccc1)c1ccccc1
Cc1ccc(C(=O)N2N=C(c3ccccc3O)CC2c2ccccc2)cc1 (stereo not given)
COc1ccc(Br)cc1C(=O)Nc1cc(C)cc(C)c1
CC(=O)N(C)c1ccc(NC(=O)/C=C/c2ccccc2Cl)cc1
Cc1nc(-c2ccc(Cl)cc2)sc1C1(C)CC(c2ccccc2Br)=NO1 (stereo not given)
CN(C(=O)COC(=O)c1cc([N+](=O)[O-])ccc1Sc1ccccc1)C1CCS(=O)(=O)C1 (stereo not given)
Cc1ccc(NC(=O)CCc2ccc(S(=O)(=O)NC3CCCCC3)cc2)cc1
CC(=O)Nc1ccc(Cl)cc1C1COC(=O)C1=N (stereo not given)
COc1cccc(-c2csc(N3CCN(C(=O)NC45CC6CC(CC(C6)C4)C5)CC3)n2)c1
O=C(Nc1sc2c(c1C(=O)c1ccc(Cl)cc1)CCCC2)c1cccnc1
Cc1ccccc1NS(=O)(=O)c1ccc(C(=O)NCC(c2ccccc2)N(C)C)cc1 (stereo not given)
CC1(c2ccc(OCC#N)cc2)C=C(c2ccc(OCC#N)cc2)n2nc(C(F)(F)F)nc2N1 (stereo not given)
CCOC(=O)c1c(NC(=O)COc2ccccc2F)sc2c1CC(C)(C)NC2(C)C
O=C1CCCC(O)=C1N=Nc1ccc2ncsc2c1
c1ccc(Nc2cccc(Nc3ccccc3)n2)cc1
CN(C)CC(C)(C)CNC(=S)NCc1ccc2c(c1)OCO2
COc1cc2c(cc1OC)C(C)N(C(=O)c1cc3c(=O)oc4ccc(C)cc4c3s1)CC2 (stereo not given)
CCCCOC(=O)Nc1nc(C)c(C(=O)OCC)s1
CC(C)CC(=O)NC(=S)Nc1ccc(S(=O)(=O)Nc2nccs2)cc1
